Measured values taken from PubChem BioAssay (NCI).
This is part of a sample that, as a whole, favours compounds with a hit. Of some 79,000 tested, about 15% had one in any assay. Active and inactive are the calls of the source. Cut-off read from the data, not from the text of the source: active = growth inhibition above about 70%; inactive = the rest.

Columns and labels:
[1] = NCI Yeast Anticancer Drug Screen. Data for the rad52 strain (AID 147);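 note: 0% = growth of vehicle-treated control cultures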; conditions: S. cerevisiae rad52 mutant growth inhibition, hits give high values
Summary of the method: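 The repair-mutant yeast strain was incubated with compounds, then growth was read and inhibition derived relative to vehicle.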

[2] = NCI Yeast Anticancer Drug Screen. Data for the wt1 strain (AID 149);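 note: 0% = growth of vehicle-treated wt1 cultures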; conditions: S. cerevisiae wt1 strain (SPY 50644) growth inhibition, hits give high values
Summary of the method: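 Measured: growth of wt1 yeast under compound versus vehicle treatment, reported as inhibition.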

[3] = NCI Yeast Anticancer Drug Screen. Data for the rad50EPP+ strain (AID 151);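 note: 0% = growth of vehicle-treated control cultures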; conditions: S. cerevisiae rad50 mutant strain, hits give high values
Summary of the method: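 Vehicle-normalised growth inhibition; rad50EPP+ yeast strain, altered in DNA damage repair, compound-treated.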

[4] = NCI Yeast Anticancer Drug Screen. Data for the mgt1 strain (AID 153); conditions: S. cerevisiae mgt1 mutant growth inhibition, hits give high values
Summary of the method: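 Vehicle-normalized growth inhibition is determined in mgt1 yeast, a strain selected for a defined alteration in DNA repair or cell cycle control.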

[5] = NCI Yeast Anticancer Drug Screen. Data for the rad50 strain (AID 155);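 note: 0% = growth of vehicle-only cultures of the same strain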; conditions: S. cerevisiae rad50 strain growth inhibition, hits give high values
Summary of the method: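 Growth of the mutant yeast was measured after compound exposure and referenced to vehicle-treated cultures.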

[6] = NCI Yeast Anticancer Drug Screen. Data for the mec2-1 strain (AID 157); conditions: S. cerevisiae mec2-1 strain, hits give high values
Summary of the method: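 Mutant yeast (mec2-1) grown with compound; growth inhibition relative to vehicle control reported.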

[7] = NCI Yeast Anticancer Drug Screen. Data for the rad14 strain (AID 159);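 note: 0% = growth of vehicle-treated control cultures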; conditions: S. cerevisiae rad14 strain growth inhibition, hits give high values
Summary of the method: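 Here, inhibition of yeast growth was measured after compound exposure, using a strain with a genetic defect in DNA damage repair and vehicle-treated cultures as the reference.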

[8] = NCI Yeast Anticancer Drug Screen. Data for the sgs1 mgt1 strain (AID 161);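 note: 0% = growth of cultures given vehicle only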; conditions: S. cerevisiae sgs1 mgt1 strain, hits give high values
Summary of the method: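 Growth of a repair-deficient yeast mutant was monitored after compound treatment and expressed as inhibition relative to vehicle-treated cultures.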

[9] = NCI Yeast Anticancer Drug Screen. Data for the CLN2oe strain (AID 163);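 note: 0% = growth of vehicle-only control cultures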; conditions: S. cerevisiae CLN2oe strain, hits give high values
Summary of the method: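 Compounds are applied to yeast harbouring a defined cell-cycle control change; reduced growth compared with vehicle-treated controls gives the value.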

[10] = NCI Yeast Anticancer Drug Screen. Data for the cln2 rad14 strain (AID 165);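 note: 0% = growth equal to vehicle treated cultures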; conditions: S. cerevisiae cln2 rad14 strain, hits give high values
Summary of the method: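 Readout is yeast growth inhibition versus vehicle-treated controls, using a strain with cln2 and rad14 alterations exposed to compound.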

[11] = NCI Yeast Anticancer Drug Screen. Data for the bub3 strain (AID 167); conditions: S. cerevisiae bub3 mutant strain, hits give high values
Summary of the method: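 Whole-cell yeast assay. The mutant strain was incubated with compounds, and growth inhibition was determined by comparison with vehicle-treated cells.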

[12] = NCI Yeast Anticancer Drug Screen. Data for the wt2 strain (AID 169);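 note: 0% = growth of vehicle-treated yeast cultures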; conditions: S. cerevisiae wt2 strain growth inhibition, hits give high values
Summary of the method: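 Against vehicle-treated controls, the growth of yeast exposed to each compound was compared, and the inhibition was recorded.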

[13] = NCI Yeast Anticancer Drug Screen. Data for the mlh1 strain (AID 171);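 note: 0% = growth of vehicle-treated control cultures of the same strain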; conditions: S. cerevisiae mlh1 strain growth inhibition, hits give high values
Summary of the method: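 Measured: yeast growth. Reference: vehicle-treated controls. Organism: strain with a defined alteration affecting DNA damage repair or cell cycle control, treated with compound.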

[14] = NCI Yeast Anticancer Drug Screen. Data for the mlh1 rad18 strain (AID 175); conditions: S. cerevisiae mlh1 rad18 strain growth inhibition, hits give high values
Summary of the method: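 Genetically defined yeast (DNA repair-deficient) exposed to compounds; growth inhibition determined relative to vehicle.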

[15] = NCI Yeast Anticancer Drug Screen. Data for the rad18 strain (AID 177); conditions: S. cerevisiae rad18 mutant growth inhibition, hits give high values
Summary of the method: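 Vehicle-treated cultures served as the baseline for scoring compound-induced growth inhibition in DNA-repair-mutant yeast.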

[16] = NCI Yeast Anticancer Drug Screen. Data for the sgs1 strain (AID 173);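 note: 0% = growth of vehicle-only control cultures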; conditions: S. cerevisiae sgs1 mutant, hits give high values
Summary of the method: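 Each compound was added to cultures of the altered yeast strain. Growth was recorded, and inhibition was derived by comparison with vehicle controls.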

[17] = at 5.0 µM (retest, dose inferred, filed as 0.5)
[18] = at 50.0 µM (retest, dose inferred, filed as 5.0)

Measured: growth inhibition

CC(=O)O/C(=C1\C[C@H]2[C@@H]3CC=C4C[C@@H](OC(C)=O)CC[C@]4(C)[C@H]3CC[C@]2(C)C1=O)C(F)(F)F
inactive: [1]; at 1.2 µM -2% | [1]; at 3.7 µM -1% | [1]; at 11.0 µM -5% | [1]; at 33.0 µM -3% | [1]; at 100.0 µM 0% | [2]; at 1.2 µM -1% | [2]; at 3.7 µM 1% | [2]; at 11.0 µM 2% | [2]; at 33.0 µM 0% | [2]; at 100.0 µM 4% | [3]; at 1.2 µM 1% | [3]; at 3.7 µM 6% | [3]; at 11.0 µM 5% | [3]; at 33.0 µM 3% | [3]; at 100.0 µM 1% | [4]; at 1.2 µM 1% | [4]; at 3.7 µM 0% | [4]; at 11.0 µM 1% | [4]; at 33.0 µM 1% | [4]; at 100.0 µM 3% | [5]; at 1.2 µM 3% | [5]; at 3.7 µM -1% | [5]; [17] 18% | [5]; at 11.0 µM 7% | [5]; at 33.0 µM 2% | [5]; [18] 18% | [5]; at 100.0 µM 0% | [6]; at 1.2 µM 2% | [6]; at 3.7 µM 4% | [6]; [17] 19% | [6]; at 11.0 µM 4% | [6]; at 33.0 µM 5% | [6]; [18] 3% | [6]; at 100.0 µM 14% | [7]; at 1.2 µM 1% | [7]; at 3.7 µM -4% | [7]; at 11.0 µM 0% | [7]; at 33.0 µM -7% | [7]; at 100.0 µM 22% | [8]; [17] 2% | [8]; [18] 18% | [9]; at 1.2 µM -140% | [9]; at 3.7 µM 4% | [9]; at 11.0 µM 2% | [9]; at 33.0 µM 1% | [9]; at 100.0 µM 6% | [10]; [17] 37% | [10]; [18] -1% | [11]; at 1.2 µM -1% | [11]; at 3.7 µM 1% | [11]; [17] -10% | [11]; at 11.0 µM 10% | [11]; at 33.0 µM 3% | [11]; [18] 13% | [11]; at 50.0 µM 61.7% | [11]; at 100.0 µM 6% | [12]; at 1.2 µM -1% | [12]; at 3.7 µM 0% | [12]; at 11.0 µM -2% | [12]; at 33.0 µM -1% | [12]; at 100.0 µM 2% | [13]; at 1.2 µM 4% | [13]; at 3.7 µM 4% | [13]; at 11.0 µM 3% | [13]; at 33.0 µM -20% | [13]; at 100.0 µM 11% | [14]; [17] 9% | [14]; [18] 9% | [14]; at 50.0 µM 63.5% | [15]; at 1.2 µM -4% | [15]; at 3.7 µM -3% | [15]; at 11.0 µM 3% | [15]; at 33.0 µM -3% | [15]; at 100.0 µM -6%
active: [5]; at 50.0 µM 76.1% | [6]; at 50.0 µM 80.5% | [8]; at 50.0 µM 77.8% | [10]; at 50.0 µM 94%

COc1cccc2c1C(=O)c1c(O)c3c(c(O)c1C2=O)C[C@@](O)(C(C)=O)C[C@@H]3OC1CC(N)C(OC2CC(O)C(O)C(C)O2)C(C)O1 (stereo partly drawn)
active: [5]; [18] 83% | [5]; at 50.0 µM 76.8% | [10]; [18] 78%
inactive: [1]; at 1.2 µM 16% | [1]; at 3.7 µM 12% | [1]; at 11.0 µM 15% | [1]; at 33.0 µM 27% | [1]; at 100.0 µM 59% | [2]; at 1.2 µM -26% | [2]; at 3.7 µM -25% | [2]; at 11.0 µM -7% | [2]; at 33.0 µM -15% | [2]; at 100.0 µM -2% | [3]; at 1.2 µM 11% | [3]; at 3.7 µM 8% | [3]; at 11.0 µM 10% | [3]; at 33.0 µM 18% | [3]; at 100.0 µM 38% | [4]; at 1.2 µM -22% | [4]; at 3.7 µM -22% | [4]; at 11.0 µM -18% | [4]; at 33.0 µM -14% | [4]; at 100.0 µM -17% | [5]; at 1.2 µM 1% | [5]; at 3.7 µM 10% | [5]; [17] 36% | [5]; at 11.0 µM 17% | [5]; at 33.0 µM 28% | [5]; at 100.0 µM 59% | [6]; at 1.2 µM -25% | [6]; at 3.7 µM -20% | [6]; [17] 5% | [6]; at 11.0 µM -24% | [6]; at 33.0 µM -17% | [6]; [18] 33% | [6]; at 50.0 µM 49.1% | [6]; at 100.0 µM -8% | [7]; at 1.2 µM -10% | [7]; at 3.7 µM -11% | [7]; at 11.0 µM -9% | [7]; at 33.0 µM -1% | [7]; at 100.0 µM 15% | [9]; at 1.2 µM -14% | [9]; at 3.7 µM -10% | [9]; at 11.0 µM -12% | [9]; at 33.0 µM -6% | [9]; at 100.0 µM 6% | [10]; [17] 19% | [10]; at 50.0 µM 57.8% | [11]; at 1.2 µM -30% | [11]; at 3.7 µM -26% | [11]; [17] 4% | [11]; at 11.0 µM -31% | [11]; at 33.0 µM -23% | [11]; [18] 37% | [11]; at 50.0 µM 42.4% | [11]; at 100.0 µM -6% | [12]; at 1.2 µM -57% | [12]; at 3.7 µM -65% | [12]; at 11.0 µM -54% | [12]; at 33.0 µM -28% | [12]; at 100.0 µM 2% | [13]; at 1.2 µM -25% | [13]; at 3.7 µM -15% | [13]; at 11.0 µM -17% | [13]; at 33.0 µM -6% | [13]; at 100.0 µM -3% | [16]; at 1.2 µM -2% | [16]; at 3.7 µM -4% | [16]; at 11.0 µM -11% | [16]; at 33.0 µM -8% | [16]; at 100.0 µM 0% | [14]; [17] 18% | [14]; [18] 48% | [14]; at 50.0 µM 51.3% | [15]; at 1.2 µM -8% | [15]; at 3.7 µM -17% | [15]; at 11.0 µM -32% | [15]; at 33.0 µM -21% | [15]; at 100.0 µM -2%
